# Test results taken from PubChem BioAssay.
# Where “and” joins values, the source holds several entries; their conditions need not be identical. Equal values may be shown once.
# Tested on: Sonic hedgehog protein (Shh)
# Assay: small-molecule binders of Shh protein, primary screen, biochemical, small-molecule microarray, 635/667 nm fluorescence (AID 1151);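 also: Shh protein binding to compounds spotted on small-molecule microarray slides; score combines spot fluorescence intensity with signal-to-noise across triplicate slides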
# Details: small-molecule microarray binding, 635 nm fluorescence; higher = more signal
row,Structure (SMILES),composite z-score
1,CC(CO)N1C(=O)[C@@H]2C3C(=O)OCCC=C[C@H]3OC23C=CCN(c2ccc(Cl)cc2)C(=O)[C@@H]13 (some centres not stated),-0.359 and 0.829
2,CCOC(=O)NN=C1C[C@@H](O)[C@@H](O)[C@@H]2[C@@H]3C(=O)N(Cc4ccc5c(c4)OCO5)C(=O)[C@@H]3CC[C@@H]12,0.191
3,C=CCN(C(=O)C(c1cccs1)N(C(=O)/C=C\C(=O)O)c1ccc(CCO)cc1)C(C)(C)C (configuration not stated),-0.754 and -1.36
4,C=CCN(C(=O)C(c1cccs1)N(C(=O)/C=C\C(=O)O)c1c(Cl)cccc1CO)C(C)(C)C (configuration not stated),-1.98 and -2.58
5,C=CCN(CCCCC)C(=O)C1N(c2c(Cl)cccc2CO)C(=O)C2C(C(=O)O)C3C=CC21O3 (configuration not stated),-0.333 and -1.79
6,C=CCN(CCCC)C(=O)C(c1cccs1)N(CCOCCO)C(=O)/C=C\C(=O)O (configuration not stated),-0.127 and -0.197
7,CCCCCN1CC=CC23O[C@@H]4C=CCCOC(=O)C4[C@H]2C(=O)N(C(C)CO)[C@@H]3C1=O (some centres not stated),0.644 and 0.138
8,COC(=O)[C@H](C)NC(=O)CCC1CC(OC(=O)NCCc2ccc(F)cc2)CC2(CCCC(COC(=O)NCCCN3CCCC3=O)O2)O1 (some centres not stated),1.07
9,COC(=O)C1=C(C)N(Cc2ccccc2)C2=C(C(C)=O)C[C@@](O)(C(=O)OC)C(=O)N2[C@@H]1c1ccccc1,1.74 and 0.806
10,C=CCN(CCCCC)C(=O)C(c1cccs1)N(C(=O)/C=C\C(=O)O)c1c(Cl)cccc1CO (configuration not stated),-1.14 and -0.909
11,CC(C)CON=C1C[C@@H](O)[C@@H](O)[C@@H]2[C@@H]3C(=O)N(c4cccc(Oc5ccccc5)c4)C(=O)[C@@H]3CC[C@H]12,0.697
12,C=CCN(C(=O)C(c1cccs1)N(C(=O)/C=C\C(=O)O)C(C)(C)CO)c1ccc(OC)cc1 (configuration not stated),-0.763 and -0.121
